Tests used:
[1] = target: Serine/threonine-protein kinase 26 (Homo sapiens) (UniProt Q9P289); conditions: at 1 µM;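 further: mean inhibition of MST4 kinase activity, reported from the GSK PKIS inhibitor-set screening panel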
[2] = target: Serine/threonine-protein kinase PAK 1 (Homo sapiens) (UniProt Q13153); conditions: at 0.1 µM
[3] = target: Serine/threonine-protein kinase PAK 1 (Homo sapiens) (UniProt Q13153); conditions: at 1 µM
[4] = target: Serine/threonine-protein kinase PAK 2 (Homo sapiens) (UniProt Q13177); conditions: at 0.1 µM
Sequence of Serine/threonine-protein kinase PAK 2 (Homo sapiens) (Q13177 whole entry): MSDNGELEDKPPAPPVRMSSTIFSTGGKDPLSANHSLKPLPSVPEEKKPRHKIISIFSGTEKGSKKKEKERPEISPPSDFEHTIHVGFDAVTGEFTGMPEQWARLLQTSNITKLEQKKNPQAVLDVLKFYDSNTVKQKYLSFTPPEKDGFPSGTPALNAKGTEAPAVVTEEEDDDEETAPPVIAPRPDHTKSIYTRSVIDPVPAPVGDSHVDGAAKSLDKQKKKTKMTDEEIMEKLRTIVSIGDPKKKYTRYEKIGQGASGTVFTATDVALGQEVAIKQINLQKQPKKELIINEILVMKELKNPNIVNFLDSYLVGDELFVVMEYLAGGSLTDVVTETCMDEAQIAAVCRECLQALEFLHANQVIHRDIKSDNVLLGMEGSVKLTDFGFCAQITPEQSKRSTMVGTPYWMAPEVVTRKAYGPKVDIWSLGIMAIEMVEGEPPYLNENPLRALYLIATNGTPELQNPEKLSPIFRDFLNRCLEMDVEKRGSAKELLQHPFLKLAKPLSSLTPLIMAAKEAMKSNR

[5] = target: Serine/threonine-protein kinase PAK 2 (Homo sapiens) (UniProt Q13177); conditions: at 1 µM
[6] = target: Serine/threonine-protein kinase PAK 3 (Homo sapiens) (UniProt O75914); conditions: at 0.1 µM
Sequence of Serine/threonine-protein kinase PAK 3 (Homo sapiens) (O75914 whole entry, looked up): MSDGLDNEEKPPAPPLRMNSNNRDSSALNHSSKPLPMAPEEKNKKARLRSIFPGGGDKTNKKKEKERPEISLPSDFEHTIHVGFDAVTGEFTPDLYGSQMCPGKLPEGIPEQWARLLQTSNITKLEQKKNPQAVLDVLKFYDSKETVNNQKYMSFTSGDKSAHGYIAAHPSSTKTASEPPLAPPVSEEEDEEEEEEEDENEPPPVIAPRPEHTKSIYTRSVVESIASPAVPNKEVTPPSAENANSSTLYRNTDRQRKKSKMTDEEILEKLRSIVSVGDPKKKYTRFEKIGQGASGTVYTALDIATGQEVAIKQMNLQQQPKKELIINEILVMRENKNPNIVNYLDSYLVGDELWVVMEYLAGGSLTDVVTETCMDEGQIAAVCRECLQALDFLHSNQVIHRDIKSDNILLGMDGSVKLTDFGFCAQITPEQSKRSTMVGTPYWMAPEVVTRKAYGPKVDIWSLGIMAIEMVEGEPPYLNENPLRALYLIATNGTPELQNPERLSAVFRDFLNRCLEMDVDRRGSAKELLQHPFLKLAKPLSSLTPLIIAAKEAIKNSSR

[7] = target: Serine/threonine-protein kinase PAK 3 (Homo sapiens) (UniProt O75914); conditions: at 1 µM
[8] = target: Serine/threonine-protein kinase PAK 5 (Homo sapiens) (UniProt Q9P286); conditions: at 0.1 µM
Sequence of Serine/threonine-protein kinase PAK 5 (Homo sapiens) (Q9P286 whole entry, looked up): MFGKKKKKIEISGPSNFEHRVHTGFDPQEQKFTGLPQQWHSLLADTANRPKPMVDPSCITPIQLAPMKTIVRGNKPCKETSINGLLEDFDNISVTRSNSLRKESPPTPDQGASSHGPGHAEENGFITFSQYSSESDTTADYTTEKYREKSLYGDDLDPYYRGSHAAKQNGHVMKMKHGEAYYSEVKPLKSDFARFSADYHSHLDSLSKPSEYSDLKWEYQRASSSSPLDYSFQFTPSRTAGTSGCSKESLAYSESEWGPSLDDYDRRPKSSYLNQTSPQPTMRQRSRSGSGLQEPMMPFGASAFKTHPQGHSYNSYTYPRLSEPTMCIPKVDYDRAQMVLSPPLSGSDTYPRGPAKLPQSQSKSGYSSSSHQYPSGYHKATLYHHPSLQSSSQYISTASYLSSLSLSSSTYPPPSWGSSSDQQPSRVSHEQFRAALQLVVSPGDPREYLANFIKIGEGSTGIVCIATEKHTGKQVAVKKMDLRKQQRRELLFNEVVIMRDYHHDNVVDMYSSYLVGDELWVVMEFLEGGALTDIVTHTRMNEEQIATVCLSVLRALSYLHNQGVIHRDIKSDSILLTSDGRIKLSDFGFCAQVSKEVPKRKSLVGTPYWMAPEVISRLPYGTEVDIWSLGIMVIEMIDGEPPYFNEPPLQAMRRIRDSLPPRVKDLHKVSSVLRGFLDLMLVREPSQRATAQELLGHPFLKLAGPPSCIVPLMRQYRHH

[9] = target: Serine/threonine-protein kinase PAK 5 (Homo sapiens) (UniProt Q9P286); conditions: at 1 µM
[10] = target: Serine/threonine-protein kinase PAK 6 (Homo sapiens) (UniProt Q9NQU5); conditions: at 0.1 µM;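 further: mean PAK6 inhibition reported from the GSK PKIS screen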
Sequence of Serine/threonine-protein kinase PAK 6 (Homo sapiens) (Q9NQU5 whole entry, looked up): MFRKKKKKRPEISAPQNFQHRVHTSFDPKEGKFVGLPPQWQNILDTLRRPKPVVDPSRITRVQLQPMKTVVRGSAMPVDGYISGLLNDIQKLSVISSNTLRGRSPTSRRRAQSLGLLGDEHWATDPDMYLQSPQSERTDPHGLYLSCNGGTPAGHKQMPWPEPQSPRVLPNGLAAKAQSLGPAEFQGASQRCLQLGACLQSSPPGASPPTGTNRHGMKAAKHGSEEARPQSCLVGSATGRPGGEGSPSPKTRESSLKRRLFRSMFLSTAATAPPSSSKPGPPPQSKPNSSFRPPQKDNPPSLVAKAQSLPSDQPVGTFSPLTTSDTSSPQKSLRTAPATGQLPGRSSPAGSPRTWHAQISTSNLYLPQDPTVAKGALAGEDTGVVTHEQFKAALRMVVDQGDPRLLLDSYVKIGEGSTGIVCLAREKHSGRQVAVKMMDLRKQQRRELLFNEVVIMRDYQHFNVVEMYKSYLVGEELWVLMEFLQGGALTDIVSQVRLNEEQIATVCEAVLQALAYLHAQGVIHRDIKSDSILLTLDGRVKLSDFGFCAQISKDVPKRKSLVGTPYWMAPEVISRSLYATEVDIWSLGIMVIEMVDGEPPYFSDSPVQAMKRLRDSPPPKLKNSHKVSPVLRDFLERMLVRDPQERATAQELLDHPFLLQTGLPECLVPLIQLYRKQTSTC

Sequence of Serine/threonine-protein kinase 26 (Homo sapiens) (Q9P289 2-416 limits assumed): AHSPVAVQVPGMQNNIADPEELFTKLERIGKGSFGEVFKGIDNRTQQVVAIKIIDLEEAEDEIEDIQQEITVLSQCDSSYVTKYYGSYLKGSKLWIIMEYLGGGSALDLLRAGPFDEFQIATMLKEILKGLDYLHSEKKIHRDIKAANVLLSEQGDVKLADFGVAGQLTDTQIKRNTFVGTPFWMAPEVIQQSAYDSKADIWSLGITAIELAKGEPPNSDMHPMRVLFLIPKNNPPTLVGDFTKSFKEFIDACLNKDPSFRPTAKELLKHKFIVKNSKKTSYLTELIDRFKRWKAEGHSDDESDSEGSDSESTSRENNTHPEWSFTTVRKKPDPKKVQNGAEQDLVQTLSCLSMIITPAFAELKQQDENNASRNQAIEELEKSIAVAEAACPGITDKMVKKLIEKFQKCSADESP
Sequence of Serine/threonine-protein kinase PAK 1 (Homo sapiens) (Q13153 whole entry): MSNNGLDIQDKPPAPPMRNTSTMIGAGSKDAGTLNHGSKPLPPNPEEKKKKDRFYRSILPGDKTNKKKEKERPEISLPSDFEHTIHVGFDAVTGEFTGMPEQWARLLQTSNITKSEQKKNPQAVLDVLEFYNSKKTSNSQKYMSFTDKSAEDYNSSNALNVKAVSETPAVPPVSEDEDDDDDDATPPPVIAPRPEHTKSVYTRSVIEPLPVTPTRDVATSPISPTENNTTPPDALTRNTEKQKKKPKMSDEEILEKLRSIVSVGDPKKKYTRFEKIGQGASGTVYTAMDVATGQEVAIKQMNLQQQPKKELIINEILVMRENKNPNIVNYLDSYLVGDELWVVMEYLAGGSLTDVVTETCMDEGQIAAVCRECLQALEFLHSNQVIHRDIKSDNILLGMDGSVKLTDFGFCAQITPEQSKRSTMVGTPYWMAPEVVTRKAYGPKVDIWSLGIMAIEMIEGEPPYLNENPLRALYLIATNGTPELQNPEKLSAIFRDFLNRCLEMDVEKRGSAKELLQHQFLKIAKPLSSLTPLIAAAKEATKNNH

| Compound | inhibition [1] | inhibition [2] | inhibition [3] | inhibition [4] | inhibition [5] | inhibition [6] | inhibition [7] | inhibition [8] | inhibition [9] | inhibition [10] |
| --- | --- | --- | --- | --- | --- | --- | --- | --- | --- | --- |
| CS(=O)(=O)CCNCc1ccc(-c2ccc3ncnc(Nc4ccc(OCc5ccccc5)c(Cl)c4)c3c2)o1 | 0.42% | -1.29% | 7.48% | 0.77% | -0.12% | -0.48% | -0.08% | -6.06% | -8.65% |  |
| CNC(=O)c1cncc(/C=C/c2c(Cl)cccc2Cl)c1 | -0.15% | 4.17% | 11% | 1.59% | 0.88% | 4.45% | 5.48% | 5.92% | 6.55% |  |
| CC1=C(C(=O)Nc2ccc3[nH]ncc3c2)C(c2ccc(Cl)c(Cl)c2)CC(=O)N1 (centres undefined) | -1.05% | 2.74% | 3.36% | 0.48% | -0.06% | 0.86% | 0.53% | 4.97% | -3.2% | 6.11% |
| COc1ccc2cc(-c3c(-c4ccncc4)nc(-c4ccc([S+](C)[O-])cc4)n3C)ccc2c1 (centres undefined) | -1.05% | 4.83% | 2.57% | 1.33% | 1.31% | 3.03% | 3.28% | -4.32% | -3.64% | -2.25% |
| CCN1CCC(CC(=O)Nc2n[nH]c3nc(-c4cccs4)c(Br)cc23)CC1 | 12% | -4.19% | -3.71% | -2.22% | -2.2% | -1.67% | -3.03% | 0.15% | 16.4% |  |
| CCCN1CCC=C(c2ccc(Nc3nc(Nc4ccccc4C(N)=O)c4cc[nH]c4n3)c(C)c2)C1 | -1.15% | 8.77% | 12.7% | 2.2% | 3.03% | 5% | 6.44% | 6.43% | 14.2% |  |
| O=C(Nc1n[nH]c2nc(-c3ccco3)c(Br)cc12)C1CC1 | -2.34% | 4.84% | 6.66% | 2.69% | 3.61% | 3.75% | 3.54% | -1.27% | -1.99% | 0.11% |
| COc1ccccc1Nc1ncc(-c2ccccc2)o1 | 0.41% | 10.5% | 12.7% | 1.73% | 1.5% | 6.21% | 6.38% | -2.83% | -2.65% |  |
| COc1cc(C=NNc2ncnc3c2cnn3-c2ccccc2)ccc1O | 13.3% | 4.14% | 5.41% | 2.39% | 1.53% | 2.39% | 2.83% | -3.08% | 0.18% | 5.73% |
| COc1ccc(COc2ccc(Cc3cnc(N)nc3N)cc2OC)cc1 | 0.63% | 1.82% | 5.79% | 0.46% | 0.32% | 1.75% | 1.06% | 0.6% | 7.84% | 0.33% |
| COc1cc2c(cc1Nc1nc(N3CCc4ccccc43)c3cc[nH]c3n1)N(C(=O)CN(C)C)CC2 | 4.16% | 3.44% | 4.36% | 0.89% | 1.19% | 1.31% | 2.24% | 0.19% | -1.41% | -3.46% |
| NC(=O)c1ccc(-c2nc(-c3ccccn3)c(-c3ccc4c(c3)OCO4)[nH]2)cc1 | 2.93% | 4.04% | 5.77% | 0.67% | 1.08% | 2.68% | 2.97% | -3.79% | -0.72% | -8.04% |
| Cc1ccc(NC(=O)c2ccnc(N3CCCC3)c2)cc1-c1ccc(C(=O)NCC2CC2)cc1 | 6.65% | 5.46% | 8.39% | 1.66% | 0.96% | 4.52% | 5.08% | -9.56% | -5.63% | -2.61% |
| O=C1NC(=O)C(c2ccc(Cl)cc2)=C1Nc1ccc(Cl)c(C(=O)O)c1 | -0.4% | -2.53% | 2.15% | -1.89% | -1.88% | -3.46% | -2.5% | 0.14% | 0.32% | 13.1% |
| Cc1cccc(-c2n[nH]cc2-c2ccc3ncccc3n2)n1 | 2.02% | -2.12% | 3.22% | -2.02% | -0.91% | 0.55% | 1.22% | -7.66% | -3.76% | -5.68% |
| CC(=O)Nc1cccc(C#Cc2cncnc2Nc2ccc(OCc3cccc(F)c3)c(Cl)c2)n1 | 2.51% | 1.24% | 0.67% | -0.89% | -0.09% | -0.61% | -0.35% | 4.91% | 9.12% | 10.8% |
| COc1ccc(-c2nn3ncccc3c2-c2ccnc(Nc3ccc(Cl)c(C(F)(F)F)c3)n2)cc1 | 0.3% | 2.46% | 0.59% | -0.08% | 0.63% | 2.32% | 2.56% | 1.71% | -1.65% | -0.34% |

| Compound | inhibition [1] | inhibition [2] | inhibition [3] | inhibition [4] | inhibition [5] | inhibition [6] | inhibition [7] | inhibition [8] | inhibition [9] | inhibition [10] |
| --- | --- | --- | --- | --- | --- | --- | --- | --- | --- | --- |
| CS(=O)(=O)CCNCc1nc(-c2ccc3ncnc(Nc4ccc(F)c(Cl)c4)c3c2)cs1 | 0.43% | 2.77% | 4.21% | 1.56% | 1.25% | 2% | 3.08% | 2.01% | 8.16% | 5.79% |
| CCn1c(-c2nonc2N)nc2c(C#CC(C)(C)O)nc(CN3CCCC3)cc21 | 7.65% | 0.14% | 2.33% | -2.93% | -0.92% | -0.82% | 0.31% | -4.5% | -1.51% | 10.8% |
| CCCN1CCC(Oc2cc(Nc3nc(Nc4cccc(F)c4C(N)=O)c4cc[nH]c4n3)c(OC)cc2Cl)CC1 | 2.1% | -3.06% | 1.83% | -1.01% | -0.56% | -0.46% | -0.24% | 6.57% | 3.44% | 2.36% |
| COc1cccc(-n2ncc3c(N/N=C/c4cccc(F)c4)ncnc32)c1 | 2.84% | 6.15% | 6.44% | 0.05% | 0.67% | 1.51% | 2.17% | -1.62% | -8.07% | 12.7% |
| COc1cc(C)c(NC(=O)CN(C)C)cc1Nc1nc(Nc2cccc(F)c2C(N)=O)c2cc[nH]c2n1 | -2.75% | 2.74% | 3.36% | 1.54% | 1.5% | 1.84% | 2.37% | -4.59% | -5.11% | 5.11% |
| N#Cc1c(NC(=O)c2cccc3ccccc23)sc2c1CCCC2 | 1.23% | 5.02% | 3.74% | 0.12% | 1.16% | 2.52% | 3.41% | -2.18% | -9.6% | 7.76% |
| CS(=O)(=O)Nc1ccc(N/C=C2\C(=O)Nc3ccccc32)cc1 | -0.36% | -4.5% | -3.06% | -1.89% | -3.37% | -3.72% | -2.59% | -2.35% | 0.84% | -9.71% |
| CCn1c(-c2nonc2N)nc2cnc(Oc3cccc(NC(=O)c4ccc(OCCN5CCOCC5)cc4)c3)cc21 | 2.57% | 3.65% | 5.84% | -0.41% | 0.34% | -3.22% | 2.69% | 1.02% | -0.29% | -6.86% |
| CCn1c(-c2nonc2N)nc2cncc(C(=O)N3CCNCC3)c21 | 1.91% | 9.41% | 15.3% | 3.6% | 4.45% | 7.27% | 9.28% | 6.95% | 8.13% | -5.05% |
| CN1CCC(C(=O)Nc2n[nH]c3nnc(-c4ccccc4)cc23)CC1 | 1.63% | 10.6% | 7.32% | 1.19% | 2.25% | 5.86% | 6.46% | 3.31% | 6.52% |  |
| c1cnn2ncc(-c3ccnc(Nc4ccc5c(c4)OCCO5)n3)c2c1 | -0.78% | 3.98% | 4.56% | 4.04% | 3.37% | 4.71% | 4.73% | 8.91% | 14.7% | 2.92% |
| Cc1nnc(-c2ccc(C)c(-c3ccc(C(=O)Nc4cccc(C#N)c4)cc3)c2)o1 | -0.56% | 5.8% | 1.41% | 0.71% | 0.48% | 2.48% | 2.15% | 0.22% | -1.12% | -9.89% |
| COc1cc2ncn(-c3cc(O[C@@H](C)c4ccccc4Cl)c(C(N)=O)s3)c2cc1OC | -7.1% | 7.98% | 9.51% | 1.89% | 2.93% | 5.16% | 5.27% | 2.62% | 4.73% | -0.86% |
| Cc1cc(O)cc(C)c1/C=C/c1cncc(-c2nn[nH]n2)c1 | 0.45% | 6.83% | 7.1% | 2.28% | 2.67% | 4.55% | 5.43% | 1.47% | -1.45% | 7.17% |
| COc1ccc(-c2ccncc2)cc1C(N)=O | -5.1% | 4.54% | 10% | 2.37% | 3.02% | 5.3% | 10.3% | 5.08% | 8.05% | -8.8% |
| COC(=O)Nc1nc2cc(Oc3cccc(NC(=O)Nc4cc(C(F)(F)F)ccc4F)c3)ccc2[nH]1 | 1.92% | 3.97% | -1.03% | -1.19% | 0.23% | -1.11% | -1.11% | 0.91% | -5.17% | 6.44% |

— ChEMBL document CHEMBL1961873, “Compounds: GSK PKIS; Assays: Nanosyn kinase panel” (2012)
